Screen size: about 87,000 compounds; about 540 (0.62%) were called active. How the calls were made is not given here. Shown is part of a subset that was picked to be rich in actives. Results with a measured potency or affinity are listed apart.

This assay is described as follows: inhibitors of MT1-MMP promoter transcription, cell-based, luciferase reporter, luminescence (AID 618).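 Further: actives suppress MT1-MMP promoter-driven transcription so potencies describe inhibitors.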 As to conditions: MT1-MMP promoter luciferase reporter cells.
Regarding `Cc1nc2c(=O)n(C)c(=O)nc-2n(C)n1`, the result was active.

In the case of `CCC(C)OC(=O)c1c(N)n(Cc2cccs2)c2nc3ccccc3nc12` (stereo not given), the compound was called inactive.

Turning to `COC(=O)C[C@]1(C(=O)OC)CN(C#N)N(c2ccc(Cl)cc2)C12c1ccccc1-c1ccccc12`, the compound was classed as active.

Consider `CN1CCN(C(=O)COc2ccc(S(=O)(=O)N(C)Cc3ccccc3)cc2)CC1`, for which the outcome was inactive.

For `O=c1[nH]c2ccccc2n1CCCN1CCC(n2c(=O)[nH]c3cc(Cl)ccc32)CC1`, the compound was called inactive.

Take `CCC/C=C(\CCC)C(NP(=O)(c1ccccc1)c1ccccc1)c1ccccc1` (stereo not given): the compound was classed as inactive.

As to `CN(C)CCCN=Cc1c(O)n(CCc2ccc(F)cc2)c(=O)[nH]c1=O`, the call was inactive.

In the case of `CC(C)CCC1(CCc2ccncc2)C(=O)NC(=O)NC1=O`, the compound was called inactive.

Take `C[C@H]1CCC/C=C/C2C[C@H](O)CC2[C@H](O)/C=C/C(=O)O1` (stereo not given in full): the compound was classed as active.

In the case of `CN1CCN(C(=O)COc2ccc(-c3nc4ccccc4s3)cc2)CC1`, the compound was classed as active.

On to `COc1ccc(Nc2ncc(C(=O)N3CCC4(CC3)OCCO4)c3ccccc23)cc1`, for which the outcome was inactive.

On to `CCN1CCN(C(=O)COc2cc(=O)n(CC)c3ccccc23)CC1`, for which the result was inactive.

On to `COc1cccc(OCC(=O)N2CCN(C)CC2)c1`, for which the outcome was inactive.

As to `C[C@H]1CCC[C@@H](O)CCC/C=C/c2cc(O)cc(O)c2C(=O)O1`, the compound was called inactive.

With `CCCCn1c(O)c(C=NC2CC3CCC2(C)C3(C)C)c(=O)[nH]c1=O` (stereo not given), the compound was classed as inactive.

In the case of `Cn1c(O)c(C=NCc2cccs2)c(=O)n(C)c1=O`, the call was inactive.

For `CN(C)CCN=Cc1c(O)n(-c2cccc3ccccc23)c(=O)[nH]c1=O`, the compound was called inactive.

Regarding `COC(=O)C1CN(C#N)N(c2ccc(Cl)cc2)C12c1ccccc1-c1ccccc12` (stereo not given), the result was active.

Turning to `Nc1ccccc1C(=O)OCCOc1ccccc1`, the outcome was active.

Consider `COc1cccc(OC)c1C1=NCC(=O)Nc2c1oc1ccc(Br)cc21`, for which the result was active.

Regarding `c1ccc2c(CNC3CCCCCC3)c[nH]c2c1`, the compound was called inactive.

As for `Nc1ccccc1C(=O)OC1CSC1`, the outcome was inactive.

Take `CCCCn1c(O)c(C(C)=Nc2c(C)n(C)n(-c3ccccc3)c2=O)c(=O)[nH]c1=O`: the compound was classed as inactive.

`Cc1ccc(C2(O)CC(C)N(C)CC2C)cc1` (stereo not given): the result was inactive.

Consider `Cc1ccc(N(C)C(=O)Oc2cccc3cccnc23)cc1`, for which the compound was called inactive.

Consider `C[C@H]1CCCC(=O)CCC/C=C/c2cc(O)cc(O)c2C(=O)O1`, for which the outcome was inactive.

On to `COC(=O)[C@@H]1[C@@H](C(=O)OC)C2(c3ccccc3-c3ccccc32)N(c2ccc(Cl)cc2)N1C#N`, for which the compound was called inactive.

In the case of `CCn1c(=O)cc(OCC(=O)N2CCN(Cc3ccc4c(c3)OCO4)CC2)c2ccccc21`, the outcome was inactive.

On to `CCOc1cc(-c2nc3c(C)cccn3c2NCC2CCCO2)ccc1O` (stereo not given), for which the outcome was inactive.

As for `O=C1CN=C(c2ccccc2)c2oc3ccc(Br)cc3c2N1`, the call was inactive.

With `CCCCCCOC(=O)c1ccccc1N`, the compound was classed as inactive.

With `CC(C)c1cccc(C(C)C)c1OCCn1ccnc1`, the outcome was inactive.

Take `O=c1[nH]c2ccccc2n1C1CCN(CCCC(c2ccc(F)cc2)c2ccc(F)cc2)CC1`: the outcome was active.

As to `CCOC(=O)C1=C(N)Oc2ccccc2C12C(=O)N(CC(=O)OC)C(CC(=O)OC)=C2C(=O)OC` (stereo not given), the compound was classed as inactive.

Take `Cc1ccc(-n2nc(C)cc2NC(=O)COc2cc(C)cc3oc(=O)c4c(c23)CCC4)cc1`: the call was inactive.

On to `CCCN1[C@@H]2C[C@@H](O)CC[C@@H]2C[C@H]1C(=O)OC`, for which the result was inactive.

As for `O=C1CC(N2CCC(n3c(=O)[nH]c4ccccc43)CC2)C(=O)N1c1ccc(F)cc1` (stereo not given), the call was inactive.

As for `CCCCOP(=O)(CN1CCOCC1)OCCCC`, the outcome was inactive.

Turning to `CCOC(=O)CC1=C(C(=O)OCC)C2(C(=O)N1CC(=O)OC)C(C#N)=C(N)Oc1ccccc12` (stereo not given), the compound was classed as inactive.

Take `CC12CN3CC(C)(CN(C1)P3(=O)Oc1ccccc1)C2=O` (stereo not given): the compound was classed as inactive.

The record behind these values is PubChem BioAssay AID618 (Sanford-Burnham Center for Chemical Genomics, 2007).
